# BAZ2B inh: qHTS Assay for Inhibitors of BAZ2B | AlphaScreen BAZ2B-H3K14Ac peptide displacement | Potency, µM (series often up to 114 µM), actives largely listed as inhibitors | Bromodomain adjacent to zinc finger domain protein 2B (Homo sapiens), Q9UIF8 | hit rate 4.4% among 360,000; note: nearly all actives have a fitted effect of over 60% in size
#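 BAZ2B 50 nM plus b-H3(5-23)K14Ac 50 nM, PBS pH 7.4/0.01% Tween-20, 30 min RT; compound added (max 110 uM), 30 min RT; streptavidin donor/Ni-chelate acceptor beads 10 ug/mL final, 20 min dark; AlphaScreen read.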
# PLK1 PBD block: qHTS for Inhibitors of PLK1-PDB (polo-like kinase 1 - polo-box domain): Primary Screen; Plk1 PBD binding of FITC phosphopeptide, fluorescence polarization; Potency, µM, actives largely listed as inhibitors; AID 720504, 2013; hit rate 2.8% among 360,000; Serine/threonine-protein kinase PLK1 (Homo sapiens), P53350; note: series mostly up to about 57 µM; nearly all actives have a fitted effect of over 65% in size
# ALOX12 inh: Primary qHTS assay for inhibitors of human arachidonate 12S-lipoxygenase (ALOX12): Round 2. Polyunsaturated fatty acid lipoxygenase ALOX12 (Homo sapiens), P18054. purified 12hLO, xylenol orange hydroperoxide absorbance. Potency, µM (top dose mostly 108 µM), usual class: inhibitors. hit rate 1.1% among 580,000
# Target sequence (P18054 whole entry, looked up): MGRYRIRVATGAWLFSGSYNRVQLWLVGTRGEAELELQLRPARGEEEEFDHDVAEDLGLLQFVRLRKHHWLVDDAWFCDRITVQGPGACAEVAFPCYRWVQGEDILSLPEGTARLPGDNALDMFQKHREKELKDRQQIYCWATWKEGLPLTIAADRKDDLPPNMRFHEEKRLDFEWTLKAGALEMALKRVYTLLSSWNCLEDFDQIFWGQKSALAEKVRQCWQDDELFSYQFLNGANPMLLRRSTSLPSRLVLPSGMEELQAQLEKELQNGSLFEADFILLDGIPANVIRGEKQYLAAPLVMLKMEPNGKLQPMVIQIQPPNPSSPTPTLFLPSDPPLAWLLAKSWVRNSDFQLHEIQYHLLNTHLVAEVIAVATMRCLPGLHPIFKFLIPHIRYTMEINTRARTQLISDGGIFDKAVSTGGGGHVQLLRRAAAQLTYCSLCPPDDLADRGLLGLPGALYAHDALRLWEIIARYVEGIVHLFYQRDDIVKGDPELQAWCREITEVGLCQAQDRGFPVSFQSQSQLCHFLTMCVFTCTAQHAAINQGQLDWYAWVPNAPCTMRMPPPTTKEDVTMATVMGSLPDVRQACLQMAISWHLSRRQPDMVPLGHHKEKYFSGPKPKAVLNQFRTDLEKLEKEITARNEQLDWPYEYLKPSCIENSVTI
#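 Hydroperoxide product was detected by ferrous iron/xylenol orange as the 573 to 405 nm absorbance ratio. Arachidonic acid at 40 uM (final) was turned over for 30 min at room temperature by 150 nM human 12hLO, pH 7.0 Hepes buffer, after 15 min compound preincubation.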
# JMJD2A Tudor inh: qHTS Assay for Inhibitors of JMJD2A-Tudor Domain | AlphaScreen JMJD2A-Tudor / H3K4me3 peptide binding | Potency, µM (highest dose often 114 µM), hits mostly inhibitors | hit rate 4.4% among 390,000; note: nearly all actives have a fitted effect of over 50% in size
# HP1b binding inh: HTS for Inhibitors of HP1-beta Chromodomain Interactions with Methylated Histone Tails | Potency, µM (top dose mostly 114 µM), hits mostly inhibitors | AlphaScreen HP1-beta / biotin-H3K9me3 peptide binding | Chromobox protein homolog 1 (Homo sapiens), P83916 | hit rate 0.56% among 390,000; note: nearly all actives have a fitted effect of over 70% in size
#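 AlphaScreen: HP1-beta (50 nM) preformed 30 min with biotin-H3(1-18)K9me3 peptide (50 nM) in PBS pH 7.4, 0.01% Tween-20. Compound added for 30 min at RT, then streptavidin donor/nickel chelate acceptor beads (10 ug/mL) for 30 min.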
# G9a block: qHTS Assay for Inhibitors of Histone Lysine Methyltransferase G9a; Histone-lysine N-methyltransferase EHMT2 (Homo sapiens), Q96KQ7; G9a H3K9 monomethylation, AlphaScreen, 2 h; Potency, µM (titrated, usually from 102 µM), actives largely listed as inhibitors; hit rate 8.8% among 350,000; note: nearly all actives have a fitted effect of over 75% in size
#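 G9a (20 nM) was preincubated 15 min with compound, then reacted 2 h at room temperature with 500 nM biotin-H3K9 peptide and 20 µM SAM. Monomethyl-H3K9 detected by AlphaScreen using anti-H3K9me1 antibody.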
# A number is an active result; i = inactive; ? = inconclusive; nt = no result given; ! = not active in a repeat; [ ] = remark or other dose. An excerpt weighted towards active compounds, which were near 9% of everything screened. Calls come from the whole dose curve; as a rule, active = well fitted curve in the direction sought with a large enough effect; inconclusive = small, poorly fitted or top-dose-only effect, or another doubt; inactive = no such curve, though single readings can be large; an effect the other way counts as inactive or inconclusive.
SMILES,BAZ2B inh,PLK1 PBD block,ALOX12 inh,JMJD2A Tudor inh,HP1b binding inh,G9a block
Cc1ncc(CO)c(/C=N/Nc2ccc(C(F)(F)F)cn2)c1O,20µM,27µM,?,?,i,i
CC(=O)N(Cc1ccccc1)c1ccccc1C(=O)O,i,i,i,i,i,i
Cc1cc(C)c2c(c1)C(=O)C(=O)N2CCOc1ccccc1,nt,nt,i,nt,nt,nt
COc1ccc(C)cc1NC(=O)CSc1nc(=O)n(Cc2ccco2)c2c1CCC2,i,nt,i,i,i,i
O=C(Nc1nnc(Cc2ccccc2)s1)c1ccco1,i,i,i,i,i,?
COC(=O)[C@@]1(Cc2ccccc2)[C@H]2c3cc(C(=O)N4CCCC4)n(CCSCCO)c3C[C@H]2CN1C(=O)c1ccccc1,?,nt,nt,nt,nt,25.1µM
CC(=O)N1CCOc2ccc(S(=O)(=O)N3CCC(C)CC3)cc21,?,i,i,i,i,i
O=c1oc(Nc2cccc(F)c2)nc2ccccc12,i,i,i,i,i,i
CN1/C(=C\C(=O)CSc2cccc[n+]2[O-])C(C)(C)c2ccccc21,i,i,i,i,i,10µM
CCOc1ccc(NCc2cccn2-c2nnc(N3CCC(C(=O)NCCCN4CC(C)CC(C)C4)CC3)s2)cc1 (configuration not stated),?,i,i,39.8µM,?,44.7µM
NC1(C(=O)O)CCCCC1c1ccccc1 (configuration not stated),nt,i,i,1.4µM,i,nt
CC(O)CC(C(=O)NNc1ccccc1)C(=O)NNc1ccccc1 (configuration not stated),i,i,?,i,i,3.2µM
CCOC(=O)c1sc(S(C)=O)c2c1CCc1conc1-2 (configuration not stated),i,i,i,i,i,32µM
Cc1cccn2c(=O)c3cc(C(N)=S)c(=N)n(CCCN4CCOCC4)c3nc12,i,i,i,i,i,44.7µM
CCn1ccnc1CN1CCCC(CO)(Cc2cccc(OC)c2)C1 (configuration not stated),89.1µM,i,i,i,i,i
COc1ccc(CCc2ccnc3ccccc23)cc1,nt,i,?,i,i,nt
O=C(NC[C@H]1O[C@@H](CC(=O)N2CCOCC2)[C@H](O)[C@@H]1O)Nc1cccc(F)c1,nt,nt,i,nt,nt,nt
COc1ccc([N+](=O)[O-])cc1C1NN=C(c2ccccc2O)S1 (configuration not stated),i,i,i,?,i,?
Cc1cc(O)c(C(C)C)cc1N=Cc1ccccc1O,?,i,?,?,i,5.6µM
Cc1c(C(=O)O)[nH]c2c1C(=O)CC(c1ccccc1)C2 (configuration not stated),i,i,i,?,i,i[2.33 µM]
Cc1ccc(S(=O)(=O)Nc2ccccc2F)cc1C(=O)NNC(=O)c1csc(N2CCOCC2)n1,i,i,i,i,i,i
CCCOC(=O)c1c(NC(=O)c2cc3ccccc3c(=O)o2)sc2c1CCC(C)C2 (configuration not stated),i,nt,i,i,i,i
CCOC(=O)c1c(C)oc2c1C(=O)c1ccccc1C2=O,?,?,i,i,i,13µM
Cc1nccn1CC(=O)NCC1CCN(c2cc(-c3ccc(F)cc3)[nH]n2)CC1,nt,nt,i,nt,nt,nt
COc1ccc(C(=O)NC(=S)NNC(=O)c2c(-c3ccccc3)noc2C)cc1OC,i,i,?,i,i,32µM
SMILES,BAZ2B inh,PLK1 PBD block,ALOX12 inh,JMJD2A Tudor inh,HP1b binding inh,G9a block
CCOc1ccc(N=c2cc(-c3ccc(OC)cc3)oc3ccccc23)cc1,13µM,i,i,16µM,25µM,25µM
COc1cccc(CNc2nc3ccc(C)cc3n3cnnc23)c1,i,i,i,i,i,i
COc1ccc(C/C(C)=N/NC(=O)c2cccnc2)cc1,?,i,i,32µM,i,i
COc1ccc(N2CCN(C(=O)CCCn3c(=S)[nH]c4cc5c(cc4c3=O)OCO5)CC2)cc1,i,i,i,i,i,i
CN1OC[C@@H]2CN[C@H](c3ccc(-c4ccc(C#N)cc4)cc3)C[C@@H]21,nt,i,i,nt,nt,nt
CC(C)(C)C1=CC(=Nc2ccccc2N)C=C(C(C)(C)C)C1=O,i,i,i,4µM,4.5µM,i
COc1ccc(N2CCN(Cc3nc(Cc4cccc(F)c4)no3)C(C)C2)cc1 (configuration not stated),25µM,i,i,50µM,?,nt
CC(=O)c1cccc(NC(=O)c2sc(Cl)nc2C)c1,i,i,?,i,i,nt
COCCCNC(=O)CN1C(=O)COc2ccc(S(=O)(=O)N3CC(C)CC(C)C3)cc21 (configuration not stated),i,i,i,i,i,i
Cc1ccc(S(=O)(=O)Cn2nnnc2CN2CCOCC2)cc1,i,i,i,i,i,i
CCOc1ncccc1C(=O)OCC(=O)c1ccc[nH]1,i,i,i,i,i,i
Cc1ccc(NC2Sc3ccccc3NC2=O)cc1 (configuration not stated),i,9.5µM,7.1µM,50µM,45µM,1.8µM
C=CCOn1c(=O)c(-c2cccs2)[n+]([O-])c2ccccc21,i,0.84µM,i,i,i,i
CCCc1cc2c(=O)c(-c3nc4ccccc4s3)c(COCC(=O)O)oc2cc1O,i,i,?,?,i,50µM
COc1ccc(/C=C2\SC(=S)N(CCCC(=O)N3CCN(C)CC3)C2=O)cc1,?,i,?,?,?,?
O=C(CC1=NC2(CCCC2)Cc2ccccc21)N1CCOCC1,50.1µM,i,?,?,i,?
CC(=O)N(Cc1ccco1)C1(C(=O)NC2CCCCC2)CCCCC1,i,i,i,i,i,?
C/C(CCc1oc2ccccc2c1-c1ccc(C)o1)=N/O,?,i,i,56µM,i,?
S=C(Nc1ccccc1)c1ccccn1,35µM,i,i,56µM,?,i[12.7 µM]
CN(CCCc1ccccc1)CC(=O)NC(N)=O,nt,nt,i,nt,nt,nt
COc1cc(CNCc2ccccn2)ccc1OCc1ccc(Cl)cc1Cl,?,i,?,?,i,i[12.7 µM]
COc1ccc(C)cc1NC(=O)C(OC(=O)c1cnccn1)c1ccccc1 (configuration not stated),i,i,i,i,i,?
COc1ccc(C(CCN2CCCCC2)c2c(O)cc(OC)cc2OC)cc1 (configuration not stated),i,i,i,i,i,i[12.7 µM]
Cn1nc(C(=O)Nc2ccc(F)c(F)c2F)c2ccccc2c1=O,nt,nt,i,nt,nt,nt
CCc1cc(C(c2ccc(F)cc2)N2CCOCC2)c(NC(=O)c2ccccc2)s1 (configuration not stated),i,i,?,i,i,i
Cc1ccccc1NC(=S)N(CCN(C)C)C(C)c1cccnc1 (configuration not stated),i,i,i,i,i,i
CCOc1ccc(CCN2C(=O)C(=O)N([C@H](CCCN(C)Cc3ccccc3)CNCc3ccccc3)C[C@@H]2C(C)C)cc1,?,nt,nt,nt,nt,i
